# From PubChem BioAssay (NCI)
# Compounds without any hit were thinned out: in the full panel of roughly 83,000, 20% have a hit.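 Interpretation: 100, growth as untreated; towards 0, rising growth inhibition; 0, no net growth; 0 to -100, cell death. Compounds scoring below 10 were considered active.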 Unmarked numbers belong to inactive results. Active and inactive are the calls of the source.
# What was measured:
# Assay in all cases: NCI-60 one-dose screen, 48 h (100 = growth as untreated, 0 = no growth, -100 = all killed)
# Conditions in all cases: 10 µM unless noted
# [1] = test system: NCI-H23 lung
# [2] = test system: NCI-H226 lung
# [3] = test system: NCI-H322M lung
# [4] = test system: HOP-62 NSCLC
# [5] = test system: NCI-H460 lung
# [6] = test system: HOP-92 NSCLC
# [7] = test system: NCI-H522 lung
# [8] = test system: A549/ATCC NSCLC
# [9] = test system: 786-0 renal
# [10] = test system: COLO 205 colon
# [11] = test system: DU-145 prostate
# [12] = test system: K-562 leukemia
# [13] = test system: MALME-3M melanoma
# [14] = test system: MDA-MB-231 breast
# [15] = test system: RXF 393 renal
# [16] = test system: SF-268 CNS
# [17] = test system: SF-295 CNS
# [18] = test system: SF-539 CNS
# [19] = test system: UACC-257 melanoma
# [20] = test system: M14 melanoma
SMILES,growth [1],growth [2],growth [3],growth [4],growth [5],growth [6],growth [7],growth [8],growth [9],growth [10],growth [11],growth [12],growth [13],growth [14],growth [15],growth [16],growth [17],growth [18],growth [19],growth [20]
CCCCN[C@H]1CC[C@@]2(C)[C@@H](CC[C@@]3(C)[C@H]2[C@H](O)C[C@H]2/C(=C(\CCC=C(C)C)C(=O)OC)[C@@H](OC(C)=O)C[C@@]23C)[C@@H]1C,90.5%,98%,97.2%,103%,100%,86.5%,93%,103%,99.2%,104%,112%,30.5%,96.9%,114%,103%,100%,99%,99.3%,98.1%,96.2%
N#C/C(=C\c1ccc2ccccc2c1)c1cc2ccccc2[nH]1,48.8%,67.9%,63.3%,40.4%,13.3%,41.5%,1.83% (active),51.1%,41.1%,24.9%,59.5%,19.4%,45%,41.5%,29.3%,54.2%,33%,32.9%,63.2%,18%
CN(C)c1ccc(/C=C/C(=O)c2ccc(-n3cc(CN4CCN(c5cc6c(cc5F)c(=O)c(C(=O)O)cn6C5CC5)CC4)nn3)cc2)cc1,80.3%,81.7%,77.5%,67.3%,32.5%,50.3%,48.5%,82.2%,33.2%,105%,51.7%,21.9%,89.2%,65.3%,45%,35.7%,81.2%,27.9%,88.3%,60.9%
Cc1ccc(-c2nn(-c3ccccc3)cc2C=C2C(=O)ON=C2C(C)C)cc1,89.2%,95.3%,91.2%,88.6%,80%,86%,74%,86.8%,78.7%,114%,88.1%,34.2%,85.2%,97.3%,89.9%,94.8%,96.8%,83.6%,96.4%,65.8%
CN[C@]12CC3(C=CC(=O)C=C3)O[C@@]1(Cc1ccc(OC)cc1)N(C)C(=O)N2,82.8%,22.2%,49.7%,23.9%,98.7%,39.3%,-46.5% (active),79.7%,6.84% (active),19%,85.2%,7.19% (active),11.2%,76.9%,43.7%,66.4%,103%,12.2%,41%,9.52% (active)
N#Cc1cccc(NC(=O)c2oc3ccccc3c2-c2cnn(-c3ccccc3)c2)c1,83.7% [50 µM],72.5% [50 µM],74.1% [50 µM],92.6% [50 µM],84.3% [50 µM],-23.3% [50 µM] (active),59% [50 µM],81.4% [50 µM],85.7% [50 µM],91.8% [50 µM],105% [50 µM],4.93% [50 µM] (active),101% [50 µM],82.7% [50 µM],75.7% [50 µM],92.4% [50 µM],74% [50 µM],81.5% [50 µM],94.7% [50 µM],84% [50 µM]
S=C1CCSC(=S)N1CCCN1C(=S)CCSC1=S,81.1%,101%,113%,90.5%,97.7%,106%,5.23% (active),97.7%,44.9%,64.2%,73.3%,29.4%,74.2%,75.3%,57.9%,87.2%,105%,71.6%,89%,83.1%
